Screening data from PubChem.
Sampled rows, rich in hits. Any-hit rate of the full collection: about 0.52%.
Sa growth inh = S. aureus growth inhibition; relative growth, % (concentration not given with the values); 170,000 tested, 0.53% active; S. aureus RN4220 growth, OD600, 20 h, 42 °C; hits give low values;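 active = relative growth at most 50% at the other temperature and 20+ points below 30 °C, or under 10% at both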
Sa helicase inh = blocks Staphylococcus aureus DNA helicase; purified S. aureus helicase, fluorescence unwinding assay; inhibition, % (no concentration beside the values); 120,000 tested, 0.05% active; AID 485395; in the data active = inhibition above about 25%, passing the limit was not always enough;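 also: 0% = mean of negative control wells and 100% = mean of positive control wells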
Starred values were filed as active, the others as inactive; nt = no result shown.

SMILES	Sa growth inh	Sa helicase inh
CN1c2ccccc2N(C)C1c1ccc(O)cc1	-1.2*	2
CCn1c(=O)c(=O)[nH]c2cc(C(=O)Nc3nc4c(s3)CCCC4)ccc21	118	-14
CN1CCN(C(=O)CCN2C(=O)/C(=C/c3ccccc3)SC2=S)CC1	86	4
O=C(Oc1cccc2cccnc12)C1CCCCC1	182	6
Cc1ccc(C(C)C)c(OCCn2ccnc2)c1	59	-19
CS(=O)(=O)c1ncc(Cl)c(C(=O)Nc2cccc(Cl)c2)n1	0.2*	5
Oc1ccccc1C1CC(c2cccc(Br)c2)=NC(c2ccc(Br)cc2)N1 (configuration not stated)	76	4
CCN(c1ccc2oc3ccccc3c2c1)S(=O)(=O)c1ccc(C#N)cc1	45*	-8
N=C1C(c2ccccc2)=C(O)CN1c1ccc(S(=O)(=O)N2CCOCC2)cc1	92	5
O=C(C1CCCN(S(=O)(=O)N2CCCCCC2)C1)N1CCN(c2cccc(C(F)(F)F)c2)CC1 (configuration not stated)	99	-37
CC(C)N(CC(=O)c1cccs1)Cc1ccccc1	-1.0*	-10
C/C(=N\NC(=O)c1cc(Br)ccc1O)c1ccccn1	3.1*	4
CS(=O)(=O)C1=NN2C(=N)/C(=C\c3ccc(-c4ccc(Cl)cc4)o3)C(=O)N=C2S1	42	-15
CC1c2ccsc2CCN1C(=S)NC(=O)c1cccs1 (configuration not stated)	-0.4*	nt
O=C(CC1CC2CCC1C2)N(Cc1nnc(-c2ccccc2Cl)o1)C1CC1 (configuration not stated)	77	3
O=C(NCCSc1nnnn1-c1ccccc1)C(c1ccccc1)c1ccccc1	104	-4
COc1ccc(N(Cc2cscn2)S(=O)(=O)c2cc(C)ccc2C)cc1	127	-20
N#C/C=C(\c1ccc(F)cc1)n1ccnc1	67	-6
CCCS(=O)(=O)c1ncc(Cl)c(C(=O)N(Cc2ccccc2)Cc2ccco2)n1	1.2*	nt
Cc1[nH]nc2nc(C(F)(F)F)cc(C(F)(F)F)c12	113	-31
CCN(C(=O)C1CCN(S(=O)(=O)c2cccc3nsnc23)CC1)c1ccc(C)c(C)c1	88	-11
CCC1(c2cccc(OC(=O)Nc3ccc(OC(F)(F)F)cc3)c2)CCCCN(C)C1=O (configuration not stated)	4.2*	nt
CCCSC(=S)c1c(C)[nH]n(-c2ccccc2)c1=O	0.2*	-7
Clc1ccc(-c2nc(NCc3ccco3)c3ccccc3n2)c(Cl)c1	52	-36
C[C@H]1c2cccc(O)c2C(O)=C2C(=O)[C@]3(O)C(O)=C(C(N)=O)C(=O)[C@@H](N(C)C)[C@@H]3[C@@H](O)[C@@H]21	-0.6*	nt
SMILES	Sa growth inh	Sa helicase inh
CCc1ccc(NS(=O)(=O)c2cc(Br)cnc2N)cc1	80	-22
O=C(CCc1nc(-c2cccs2)no1)Nc1c(C(=O)N2CCN(c3ncccn3)CC2)oc2ccccc12	91	14
O=c1cc(C(F)(F)F)[nH]c2c(Br)cccc12	3.1*	-18
CCS(=O)(=O)c1ccc(OC)c(N=NC2=C(O)CC(C)(C)CC2=O)c1	93	-16
c1coc(C2=NCCN2)c1	87	9
CN1C(=O)c2ccccc2N(C)C1c1ccc(F)cc1 (configuration not stated)	116	10
Cc1nc(-c2ccccn2)nc(SCc2ccccc2)c1Cl	19*	nt
COCCCNC1CCN(Cc2ccccc2)CC1	106	5
O=S(=O)(/N=C/c1cc(Br)ccc1O)c1ccccc1	nt	2
N#Cc1c(N)[nH]c(=S)c(C(N)=O)c1-c1cccc(Br)c1	0.3*	16
CN1C(=O)S/C(=C/c2ccc(-c3ccc(C(=O)O)c(Cl)c3)o2)C1=O	58	12
Cc1c(O)ccc(-c2n[nH]c(C(F)(F)F)c2Oc2ccccc2)c1O	nt	-20
CC(C)c1nnc(NC(=O)c2nc(S(=O)(=O)Cc3ccccc3)ncc2Cl)s1	7.3*	nt
O=C(NC(=O)C(F)(F)F)NC1(C(F)(F)F)OCCO1	81	19
CC(Oc1ccc2c(-c3ccccc3)cc(=O)oc2c1)C(=O)ON1C(=O)CCC1=O (configuration not stated)	115	-4
Cc1nc(NC2CC2)c2c3c(sc2n1)CCC3	87	25
CC(=O)Oc1ccc(C)cc1-n1nc2ccccc2n1	46*	0
Cc1noc(C)c1S(=O)(=O)N1CC(C)OC(C)C1 (configuration not stated)	110	nt
CCN1CCN(C(=O)N[C@@H](C(=O)N[C@@H]2C(=O)N3[C@@H]2SC(C)(C)[C@@H]3C(=O)O)c2ccccc2)C(=O)C1=O	-0.5*	nt
Cc1oc2c(c1C(=O)NCc1ccccn1)C(=O)c1ccccc1C2=O	0.6*	4
CN(C)c1ccc(C2=CC=CC(=C3C=CC(=[N+](C)C)C=C3)O2)cc1	2.5*	74*
C/C(=N\O)C1(C)N(O)C(C)(C)C(c2cccs2)=[N+]1[O-] (configuration not stated)	95	-5
O=C(COC(=O)CC1CCCC1)Nc1nnc(-c2ccccc2)o1	21	2
CCOC(=O)c1c(C)[n+]([O-])c2ccc3c(non3O)c12	78	2
O=C(Oc1c(C(=O)c2ccccc2)sc2ccccc12)c1ccco1	1.7*	6
SMILES	Sa growth inh	Sa helicase inh
CN(C)S(=O)(=O)c1ccc(=S)[nH]c1	38*	10
CCC(=O)Nc1nc2ccccc2s1	90	-14
C=CCN1C(=O)/C(=C2\SC(N3CCCCC3)=NC2=O)c2ccccc21	96	18
Cc1ccc(-c2[nH]c3ccccc3c2SCCN)cc1	nt	-17
N#Cc1ccc(CN2CCc3ccccc3C2)cc1	96	-22
Oc1ccc(Cl)cc1-c1csnn1	36	28
Cc1ccc(NC(=O)c2ccc(=O)n(CC(=O)Nc3cccc(C)c3)n2)cc1	114	nt
O=C(OCc1nc2ccsc2c(=O)[nH]1)c1ccc(N2CCCC2=O)cc1	86	9
Cn1c(=N)n(CC(=O)c2ccc(-c3ccccc3)cc2)c2ccccc21	117	8
O=C(c1ccccc1)N1CCC(c2nc3c(nnn3Cc3ccccc3)c(=O)[nH]2)CC1	2.9*	-1
OC(CNCc1ccccc1)Cn1c2ccc(Cl)cc2c2cc(Cl)ccc21 (configuration not stated)	-0.9*	-2
N#CCc1ccc(NC(=O)Nc2ccccc2)cc1	99	nt
O=C(O)C1=C(CSc2nnnn2CS(=O)(=O)O)CS[C@@H]2C(NC(=O)[C@H](O)c3ccccc3)C(=O)N12 (some centres not stated)	-0.7*	nt
CCCn1c(SCc2ccccc2C#N)n[nH]c1=O	90	-6
Cc1oc2c(c1C(=O)O)C(=O)c1ccccc1C2=O	11	2
COc1cc2c(=O)n(Cc3ccccc3)c(=O)n(CC(=O)N3CC(C)CC(C)C3)c2cc1OC (configuration not stated)	114	11
Cc1ccccc1Cn1nnc2c(=O)[nH]c(C3CCN(C(=O)c4ccccc4Cl)CC3)nc21	12	nt
COc1ccc(-c2ccnc(SC)n2)cc1	129	nt
O=C1C=C2N(c3ccccc3)CCOC2(O)c2ccccc21 (configuration not stated)	4.8*	11
O=C(Oc1ccc(OC(F)(F)F)cc1)C1=Cc2cc(Cl)ccc2OC1	117	nt
